Out of some 5,500 compounds screened, about 2,000 (36%) were called active. Not shown: some 18% with an inconclusive outcome. Rule as the data show it: active = normalized growth mostly below about 0.91 (no sharp cut-off); inconclusive = no clear call, values can overlap the other calls; inactive = mostly above about 0.92. Some of the results follow.
Assay: chemical genetic growth profiling, strain panel (AID 1159580);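 also: tested at 20 µM; growth read once vehicle control cultures reached saturation at 30 °C; 1 = growth at the plate median or of vehicle wells; lower values mean less growth of the strain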
Settings: growth OD

Measured: normalized growth

C[C@@H]1O[C@@H](O[C@H]2[C@@H](Oc3cc(O)c4c(c3)O[C@H](c3ccc(O)cc3)CC4=O)O[C@H](CO)[C@@H](O)[C@@H]2O)[C@H](O)[C@H](O)[C@H]1O
inactive: S. cerevisiae deletion strains, locus YJR075W, strain HOC1, stronger effect = lower value 0.996 | S. cerevisiae deletion strains, locus YKL009W, strain mrt4, stronger effect = lower value 0.997 | S. cerevisiae deletion strains, locus YKL068W, stronger effect = lower value 1 | S. cerevisiae deletion strains, locus YKL085W, strain MDH1 (second series), stronger effect = lower value 0.996 | S. cerevisiae deletion strains, locus YKL085W, strain MDH1, stronger effect = lower value 0.996 | S. cerevisiae deletion strains, locus YKL160W, strain elf1, stronger effect = lower value 0.971 | S. cerevisiae deletion strains, locus YKL190W, strain CNB1, stronger effect = lower value 1 | S. cerevisiae deletion strains, locus YKR001C, strain vps1, stronger effect = lower value 1.01 | S. cerevisiae deletion strains, locus YKR026C, strain gcn3, stronger effect = lower value 0.996 | S. cerevisiae deletion strains, locus YKR091W, strain srl3, stronger effect = lower value 0.969 | S. cerevisiae deletion strains, locus YLL001W, strain dnm1, stronger effect = lower value 0.952 | S. cerevisiae deletion strains, locus YLL026W, stronger effect = lower value 0.974 | S. cerevisiae deletion strains, locus YLL041C, strain sdh2, stronger effect = lower value 0.983 | S. cerevisiae deletion strains, locus YLR027C, strain aat2, stronger effect = lower value 0.967 | S. cerevisiae deletion strains, locus YLR039C, strain RIC1, stronger effect = lower value 0.97 | S. cerevisiae deletion strains, locus YLR058C, strain SHM2, stronger effect = lower value 0.977 | S. cerevisiae deletion strains, locus YLR102C, strain apc9, stronger effect = lower value 1 | S. cerevisiae deletion strains, locus YLR113W, strain HOG1, stronger effect = lower value 0.969 | S. cerevisiae deletion strains, locus YLR221C, strain rsa3, stronger effect = lower value 0.957 | S. cerevisiae deletion strains, locus YLR258W, strain gsy2, stronger effect = lower value 0.981 | S. cerevisiae deletion strains, locus YLR262C, strain YPT6 (second series), stronger effect = lower value 0.979 | S. cerevisiae deletion strains, locus YLR262C, strain YPT6, stronger effect = lower value 0.969 | S. cerevisiae deletion strains, locus YLR268W, strain sec22, stronger effect = lower value 1.01 | S. cerevisiae deletion strains, locus YLR320W, strain mms22, stronger effect = lower value 0.969 | S. cerevisiae deletion strains, locus YLR330W, strain CHS5, stronger effect = lower value 0.99 | S. cerevisiae deletion strains, locus YLR342W, strain FKS1 (second series), stronger effect = lower value 1.03 | S. cerevisiae deletion strains, locus YLR342W, strain FKS1, stronger effect = lower value 0.98 | S. cerevisiae deletion strains, locus YLR357W, strain rsc2, stronger effect = lower value 0.956 | S. cerevisiae deletion strains, locus YLR370C, strain arc18, stronger effect = lower value 0.981 | S. cerevisiae deletion strains, locus YLR371W, strain rom2, stronger effect = lower value 0.997 | S. cerevisiae deletion strains, locus YLR384C, strain iki3, stronger effect = lower value 0.963 | S. cerevisiae deletion strains, locus YLR418C, strain cdc73, stronger effect = lower value 1.03 | S. cerevisiae deletion strains, locus YML016C, strain PPZ1, stronger effect = lower value 0.984 | S. cerevisiae deletion strains, locus YML032C, strain rad52, stronger effect = lower value 0.996 | S. cerevisiae deletion strains, locus YML120C, strain ndi1, stronger effect = lower value 0.953 | S. cerevisiae deletion strains, locus YML124C, strain tub3, stronger effect = lower value 0.993 | S. cerevisiae deletion strains, locus YMR058W, strain fet3, stronger effect = lower value 0.972 | S. cerevisiae deletion strains, locus YMR078C, strain ctf18, stronger effect = lower value 0.993 | S. cerevisiae deletion strains, locus YMR125W, strain sto1, stronger effect = lower value 0.941 | S. cerevisiae deletion strains, locus YMR129W, stronger effect = lower value 0.974 | S. cerevisiae deletion strains, locus YMR205C, strain PFK2, stronger effect = lower value 0.962 | S. cerevisiae deletion strains, locus YMR223W, strain ubp8, stronger effect = lower value 0.991 | S. cerevisiae deletion strains, locus YMR231W, strain pep5, stronger effect = lower value 0.983 | S. cerevisiae deletion strains, locus YMR263W, strain SAP30, stronger effect = lower value 0.987 | S. cerevisiae deletion strains, locus YMR307W, strain GAS1, stronger effect = lower value 1.04 | S. cerevisiae deletion strains, locus YNL067W, strain RPL9B, stronger effect = lower value 1 | S. cerevisiae deletion strains, locus YNL071W, strain lat1, stronger effect = lower value 0.979 | S. cerevisiae deletion strains, locus YNL128W, strain TEP1, stronger effect = lower value 0.975 | S. cerevisiae deletion strains, locus YNL153C, strain GIM3, stronger effect = lower value 0.981 | S. cerevisiae deletion strains, locus YNL183C, strain NPR1, stronger effect = lower value 0.92 | S. cerevisiae deletion strains, locus YNL209W, strain ssb2, stronger effect = lower value 0.971 | S. cerevisiae deletion strains, locus YNL233W, strain BNI4, stronger effect = lower value 0.991 | S. cerevisiae deletion strains, locus YNL248C, strain rpa49, stronger effect = lower value 0.977 | S. cerevisiae deletion strains, locus YNL250W, strain rad50, stronger effect = lower value 0.982 | S. cerevisiae deletion strains, locus YNL271C, strain bni1, stronger effect = lower value 0.999 | S. cerevisiae deletion strains, locus YNL298W, strain CLA4, stronger effect = lower value 1 | S. cerevisiae deletion strains, locus YNL307C, strain MCK1, stronger effect = lower value 1 | S. cerevisiae deletion strains, locus YNL322C, strain KRE1 (second series), stronger effect = lower value 0.951 | S. cerevisiae deletion strains, locus YNL322C, strain KRE1, stronger effect = lower value 0.987 | S. cerevisiae deletion strains, locus YNR049C, strain mso1, stronger effect = lower value 0.961 | S. cerevisiae deletion strains, locus YNR052C, strain pop2, stronger effect = lower value 0.998 | S. cerevisiae deletion strains, locus YOL006C, strain TOP1, stronger effect = lower value 0.962 | S. cerevisiae deletion strains, locus YOL012C, strain htz1 1.14 | S. cerevisiae deletion strains, locus YOL147C, strain pex11, stronger effect = lower value 1 | S. cerevisiae deletion strains, locus YOR001W, strain rrp6, stronger effect = lower value 0.998 | S. cerevisiae deletion strains, locus YOR061W, strain CKA2, stronger effect = lower value 0.967 | S. cerevisiae deletion strains, locus YOR069W, strain VPS5, stronger effect = lower value 0.99 | S. cerevisiae deletion strains, locus YOR070C, strain gyp1, stronger effect = lower value 0.981 | S. cerevisiae deletion strains, locus YOR080W, strain dia2, stronger effect = lower value 0.967 | S. cerevisiae deletion strains, locus YOR083W, strain WHI5, stronger effect = lower value 0.947 | S. cerevisiae deletion strains, locus YOR106W, strain vam3, stronger effect = lower value 0.954 | S. cerevisiae deletion strains, locus YOR136W, strain idh2, stronger effect = lower value 0.999 | S. cerevisiae deletion strains, locus YOR144C, strain elg1, stronger effect = lower value 1 | S. cerevisiae deletion strains, locus YOR184W, strain ser1, stronger effect = lower value 0.991 | S. cerevisiae deletion strains, locus YOR231W, strain MKK1, stronger effect = lower value 0.98 | S. cerevisiae deletion strains, locus YOR265W, strain rbl2, stronger effect = lower value 0.983 | S. cerevisiae deletion strains, locus YOR270C, strain vph1, stronger effect = lower value 0.915 | S. cerevisiae deletion strains, locus YOR290C, strain snf2, stronger effect = lower value 0.919 | S. cerevisiae deletion strains, locus YOR316C, strain cot1, stronger effect = lower value 0.992 | S. cerevisiae deletion strains, locus YPL051W, strain arl3, stronger effect = lower value 0.987 | S. cerevisiae deletion strains, locus YPL055C, strain LGE1, stronger effect = lower value 0.973 | S. cerevisiae deletion strains, locus YPL078C, strain atp4, stronger effect = lower value 0.968 | S. cerevisiae deletion strains, locus YPL106C, strain sse1, stronger effect = lower value 0.942 | S. cerevisiae deletion strains, locus YPL240C, strain hsp82, stronger effect = lower value 0.973 | S. cerevisiae deletion strains, locus YPL241C, strain CIN2, stronger effect = lower value 0.991 | S. cerevisiae deletion strains, locus YPL256C, strain CLN2, stronger effect = lower value 0.998 | S. cerevisiae deletion strains, locus YPR119W, strain clb2, stronger effect = lower value 1 | S. cerevisiae deletion strains, locus YPR141C, strain kar3, stronger effect = lower value 0.992 | S. cerevisiae deletion strains, locus YPR163C, strain tif3, stronger effect = lower value 1 | S. cerevisiae deletion strains, locus YPR167C, strain met16, stronger effect = lower value 0.998 | S. cerevisiae deletion strains, strain wtn01, stronger effect = lower value 0.997 | S. cerevisiae strains, strain wild type, stronger effect = lower value 0.98
